Most compounds without a hit are left out; they make up all but 11% or so of the library.
Sm TGR inh – S. mansoni TGR enzyme inhibition; purified TGR, DTNB reduction, TNB absorbance 405 nm; Q962Y6; AID 485364; Potency, µM (series often up to 114 µM), inactives show top-dose activity change, negative = inhibition, hits mostly inhibitors; hit rate 3% among 360,000; further: on the % scale 0 is the no-effect control and ±100 the full control effect; nearly all actives have a fitted effect of over 60% in size
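TGR 20 nM + NADPH 100 uM (dispensed conc.), cpd preinc 15 min RT; start with NADPH (500 uM addition) then DTNB (15 mM addition). Kinetic TNB absorbance, 405 nm filter. Four-parameter Hill fit across titration.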
AMA1-RON2 inh – disrupts binding of P. falciparum AMA1 to RON2. AlphaScreen AMA1-biotinylated RON2 peptide binding. Potency, µM (highest dose often 58.2 µM), for the others: top-dose activity change, negative = inhibition, usual class: inhibitors. hit rate 0.2% among 360,000. AID 720542;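 further: 0% = vehicle wells and -100% = peptide control; nearly all actives have a fitted effect of over 45% in size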
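AMA1 (3D7) with his tag at 25 nM final met compounds first, then biotinylated RON2 peptide at 25 nM; detection used donor plus acceptor beads, 10 µg/mL apiece, read by AlphaScreen after 30 min at room temperature.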
Pf growth 96h – P. falciparum growth inhibition at 96 hour, primary screen for plastid delayed-death inhibitors. P. falciparum luciferase reporter growth, 96 h. Potency, µM (titrated, usually from 28.7 µM), for inactives: at the highest dose activity change, negative = inhibition, actives largely listed as inhibitors. hit rate 6.9% among 320,000. AID 504834; further: on the % scale 0 is the no-effect control and ±100 the full control effect
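Delayed-death screen, second-generation endpoint: infected erythrocytes, 2% hematocrit, 0.05% parasitemia final; 96 hours at 37 C, 5% CO2; luciferase detection reagent; luminescence decrease equals reduced growth.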
Pf growth 48h – P. falciparum growth inhibition at 48 hours (one generation). P. falciparum luciferase growth in erythrocytes, 48 h. Potency, µM (highest dose often 28.7 µM), inactives show top-dose activity change, negative = inhibition, actives largely listed as inhibitors. hit rate 5.9% among 310,000. AID 504832; further: on the % scale 0 is the no-effect control and ±100 the full control effect
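A one-generation exposure of luciferase-tagged malaria parasites in RPMI 1640/Albumax erythrocyte culture, 37 C and 5% CO2. Inhibition is inferred from decreased luminescence after adding detection reagent.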
NS1 function inh – influenza NS1 inhibition; Potency, µM (series often up to 46.1 µM), without a hit: at the top dose activity, positive = more growth; hit rate 0.4% among 270,000; AID 2326; calls by dose curve; further: actives are rising curves; nearly all actives have a fitted effect of over 50% in size
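Recovery from NS1-induced slow growth read by OD600 in budding yeast switched to galactose assay medium (pH 6.0, -URA) at 1:100 dilution. Compound 23 nl per well; the matching strain lacking NS1 serves as control.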
The depositor's hits bear a star; ? = inconclusive; nt = no result shown; [ ] = remark or other dose. Unless noted, the call rests on the fitted dose curve; in most records, active means well fitted curve in the direction sought with a large enough effect; inconclusive means small, poorly fitted or top-dose-only effect, or another doubt; inactive means no such curve, though single readings can be large; an effect the other way counts as inactive or inconclusive. Potency means the concentration at half of the fitted maximal effect.

SMILES	Sm TGR inh	AMA1-RON2 inh	Pf growth 96h	Pf growth 48h	NS1 function inh
CCOC(=O)CSc1nnc(-c2ccco2)n1-c1ccccc1	22.4µM*	6.8%	42.6%	-0.3%	-4.0%
Cc1ccc(Nc2cc(C)nn2-c2nc(C)cc(C)n2)cc1	10.8%	-11.3%	nt	3.7µM*	-153.7%
C=CCOc1ccc(CC2C(=O)N(C)C(=O)N(C)C2=O)cc1	25.1µM*	10.3%	0.5%	3.7µM*	15.4%
Cc1cccn2c(=O)c(C(=O)NC3CCCCC3)c(O)nc12	0.0%	-3.7%	?	?	-40.4%
COCCN(CC(=O)Nc1cccc(C)c1C)C(=O)Cn1cnc2ccccc2c1=O	-2.1%	10.8%	10.9%	?	nt
CCc1cccc(CC)c1N1C(=O)CSCC1=O	nt	5.2%	nt	nt	nt
O=C(CCNS(=O)(=O)c1ccccc1C(F)(F)F)NCCCN1CCOCC1	nt	-2.7%	nt	nt	nt
COc1ccc(CCN2C(=O)CSC2=Nc2ccc(C)cc2C)cc1OC	7.7%	-6.9%	?	2.62µM*	-8.2%
Cc1c(Cl)cccc1NC(=S)NCCc1ccc(C(F)(F)F)cc1	0.8%	48.9%	13.1µM*	6.57µM*	nt
CCCCCC(=O)NC(=S)NC1C2CC3CC(C2)CC1C3 (centres undefined)	?	25.0%	3.7µM*	4.65µM*	-1.4%
O=[N+]([O-])c1ccc(-c2ccc(/C=N/Nc3nc(N4CCCCC4)nc(N4CCCCC4)n3)o2)cc1	-0.4%	14.1%	-60.0%	?	-3.0%
COc1ccc(S(=O)(=O)Nc2c(O)ccc3ccccc23)cc1OC	nt	-15.7%	nt	nt	nt
S=C(NCCc1ccccn1)Nc1cc(Cl)cc(Cl)c1	7.7%	25.5%	13.1µM*	?	-9.1%
Cc1ccc(OCC(=O)N(c2ccc(C)cc2)S(=O)(=O)c2ccc(Cl)cc2)cc1	0.0%	nt	nt	nt	nt
COc1cccc(CNc2ncnc3ccc(-c4c(C)noc4C)cc23)c1	-1.7%	nt	5.86µM*	4.15µM*	nt
CCCNC(=O)c1cc(-c2ccc(OC)cc2)n(CCCOC)c1C	3.1%	-23.5%	39.0%	2.08µM*	-24.2%
O=C(NC(Cc1ccccc1)C(=O)O)C1CCCCC1 (centres undefined)	2.8%	4.3%	10.4µM*	2.8%	0.1%
Cc1ccc(N(CC(=O)N2CC(=O)Nc3ccccc32)S(=O)(=O)c2ccc3c(c2)OCCO3)cc1	-15.6%	0.0%	?	11.7µM*	4.7%
O=C(c1ccoc1)N1CCC2(CC1)Oc1ccc(F)cc1C(=O)C21CC(c2ccc(Cl)cc2)=NO1 (centres undefined)	-13.5%	-4.8%	-8.0%	?	6.8%
CC(=O)Nc1nonc1-c1nnc(SCC(=O)Nc2ccc(C)c(Cl)c2)n1C	0.5%	nt	nt	nt	nt
O=C1OCC(CO)(CO)N=C1NNc1ccc(Cl)c(Cl)c1	-4.1%	10.9%	?	?	-62.6%
Cc1ccc2nc(C3CCCN3Cc3nc(CCC(C)C)no3)[nH]c2c1 (centres undefined)	-12.9%	45.0%	-3.7%	?	?
COc1ccc2c(C)c(CC(=O)NCCc3ccccc3)c(=O)oc2c1OC	7.6%	nt	nt	nt	nt
CCN(CC)c1cc(C)c(C#N)c2nc3ccccc3n12	23.4%	19.1%	?	5.86µM*	2.2%
Cc1ccc(C(=O)OCC(=O)Nc2cc(C(C)(C)C)no2)c(C)c1	2.6%	16.6%	?	-25.2%	nt
SMILES	Sm TGR inh	AMA1-RON2 inh	Pf growth 96h	Pf growth 48h	NS1 function inh
CC1CCC(N(C)C(=O)CN2C(=O)NC(c3ccccc3)(c3ccccc3)C2=O)CC1 (centres undefined)	nt	1.5%	nt	nt	nt
CCN(CC)S(=O)(=O)c1ccc(/C=C/C(=O)OCC(=O)N(C(C)C)C(C)C)cc1	7.4%	30.4%	8.9%	31.2%	0.5%
COc1ccccc1-n1c(SCC(=O)O)nnc1-c1ccc(S(=O)(=O)N2CCCCC2)cc1	0.0%	-5.3%	11.7µM*	-6.5%	12.3%
C=CCc1ccccc1OCC(O)CN1CCN(c2ccc(OC)cc2)CC1 (centres undefined)	7.5%	?	6.57µM*	1.5%	-9.7%
O=C(NNC(=O)C12CC3CC(CC(Cl)(C3)C1)C2)c1csc(N2CCOCC2)n1	1.0%	107.3%	-24.1%	?	13.1%
Nc1c(C(=O)Nc2ccc(S(=O)(=O)N3CCCC3)cc2)sc2nc3ccc(OC(F)(F)F)cc3cc12	-3.9%	11.0%	200.0%	10.4µM*	6.7%
Brc1ccc(CSc2nnc(-c3ccccn3)n2Cc2ccco2)cc1	39.8µM*	-3.5%	3.7µM*	?	-64.6%
COc1ccc(C(=O)Nc2nc(CC(=O)NCCc3ccccc3OC)cs2)cc1	-18.7%	-5.0%	?	?	nt
CC(C)C[C@H]1CN(CCCC[C@H]2CNC(=O)C(=O)N2CC2CCCCC2)C(=O)C(=O)N1CCC1CCCCC1	nt	2.8%	nt	nt	nt
Cc1nn(-c2ccccc2)c(Cl)c1/C=N/NC(=O)OC(C)(C)C	-10.0%	2.8%	?	-2.5%	-3.6%
Cc1cc(O)c2c(CN3CCN(Cc4ccccc4)CC3)cc(=O)oc2c1	-31.6%	-10.4%	8.28µM*	?	-4.0%
O=C(CSc1ncccn1)NC(=O)NC1CCCC1	nt	-2.6%	nt	nt	nt
CCOC(=O)N1CCC(NC(=O)CS(=O)(=O)Cc2nc(-c3ccccc3C)oc2C)CC1	44.7µM*	-5.8%	?	-4.3%	-34.0%
COc1ccc(-c2cc3nc(-c4ccc(C)cc4)cc(C(F)(F)F)n3n2)cc1	-22.9%	nt	nt	nt	nt
Nc1ccc2c(c1)C/C(=C/c1ccco1)C2=O	15.8µM*	-15.0%	273.9%	332.5%	0.7%
COCCCN1C(=O)/C(=C/c2ccc(CNS(=O)(=O)c3ccccc3)o2)C(C(=O)OC)=C1C	11.2µM*	0.0%	24.7%[1.15 µM]	?	3.8%
Cc1oc(-c2ccccc2Cl)nc1CS(=O)(=O)CC(=O)NC1CCCC1	44.7µM*	-0.1%	?	?	-11.3%
CC(=O)c1cccc(NC(=O)c2cc(C)nc3c2c(C)nn3-c2cccc(Cl)c2C)c1	0.9%	nt	nt	nt	nt
CN(Cc1ccccc1F)c1nc(-c2cccs2)nc2ccccc12	0.9%	-7.5%	-4.3%	9.28µM*	-42.4%
Cc1nn(-c2ccccc2)c2c1C(c1ccc([N+](=O)[O-])cc1)C(C#N)=C(N)O2 (centres undefined)	-24.9%	-4.4%	4.7%	59.2%	8.7%
COc1ccc(CCNC(=O)CCSc2nc(-c3ccco3)cc(C(F)(F)F)n2)cc1OC	1.2%	6.7%	?	9.28µM*	-9.3%
O=[N+]([O-])c1cccc(-c2ccc(/C=N/Nc3nc(N4CCCCC4)nc(N4CCCCC4)n3)o2)c1	0.4%	-6.2%	11.1%	2.33µM*	nt
O=C(CSc1nc2ccccc2c(=O)n1-c1ccccc1F)Nc1ccc2c(c1)CCC2	0.7%	-5.6%	?	?	?
CC/C(C)=N\Nc1nc(-c2cc3cc(OC)ccc3oc2=O)cs1	-13.4%	56.7%	167.1%	51.4%	12.3%
CCCCN(C(=O)c1cc(Cl)nc2ccccc12)c1c(N)n(Cc2ccccc2)c(=O)[nH]c1=O	-6.0%	-14.4%	?	?	nt
Cn1cnc([N+](=O)[O-])c1Sc1nnc(-c2cccnc2)n1C	0.447µM*	6.0%	?	?	-3.1%

Source: PubChem BioAssay
